Rab9 prom act: activates the Rab9 promoter; 2.8% of 320,000 active; Huh7 Rab9 promoter-luciferase reporter, luminescence, 24 h; Potency, µM (doses to about 9.22 µM), actives largely listed as activators; further: nearly all actives have a fitted effect of over 60% in size
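Luminescence read-out: Huh7 cells stably expressing Rab9-luciferase, treated 24 h with compound at 37 °C, then lysed with luciferase reagent for 10 min at ambient before reading.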
FLuc modulator: counter-screen for miR-21 project: firefly luciferase inhibitors or activators; purified FLuc, Km substrates, luminescence inhibition; P08659; 6.9% of 360,000 active; Potency, µM (highest dose often 57.5 µM), hits mostly inhibitors; AID 588342; further: nearly all actives have a fitted effect of over 55% in size
Target sequence (P08659 whole entry, looked up): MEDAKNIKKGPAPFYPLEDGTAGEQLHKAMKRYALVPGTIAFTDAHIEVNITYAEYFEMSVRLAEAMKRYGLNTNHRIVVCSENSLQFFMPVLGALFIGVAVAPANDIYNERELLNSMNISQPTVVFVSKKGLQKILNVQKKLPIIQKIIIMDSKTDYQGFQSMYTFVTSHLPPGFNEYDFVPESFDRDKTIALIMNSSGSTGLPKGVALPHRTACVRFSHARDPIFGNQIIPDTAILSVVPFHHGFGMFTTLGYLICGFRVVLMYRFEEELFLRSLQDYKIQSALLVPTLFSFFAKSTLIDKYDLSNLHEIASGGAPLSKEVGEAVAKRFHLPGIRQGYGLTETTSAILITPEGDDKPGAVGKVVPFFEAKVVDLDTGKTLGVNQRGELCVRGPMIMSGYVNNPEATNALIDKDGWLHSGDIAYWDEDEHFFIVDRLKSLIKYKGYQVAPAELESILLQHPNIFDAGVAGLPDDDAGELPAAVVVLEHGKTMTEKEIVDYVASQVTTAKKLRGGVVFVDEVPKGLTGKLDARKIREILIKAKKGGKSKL
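Purified P. pyralis luciferase, 10 nM final, with Km-level 10 uM D-luciferin and 10 uM ATP in 50 mM Tris acetate pH 7.5, 10 mM Mg acetate, 0.01% Tween-20, 0.05% BSA; 6-point qHTS titration about 60 µM downward; luminescence read.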
NPC1 promoter act: activates the NPC1 promoter; Huh7 NPC1 promoter luciferase reporter, 24 h; Potency, µM (titrated, usually from 9.22 µM), usual class: activators; 2.4% of 320,000 active; AID 485313; further: nearly all actives have a fitted effect of over 60% in size
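Luciferase expression driven by the NPC1 promoter was measured in stably transfected Huh7 cells after a 24 h compound incubation, using a luciferase reagent and a luminescence read.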
ELG1 DNA repair: ELG1-dependent DNA repair inhibition; HEK293T ELG1-luciferase reporter, luminescence, 16 h; DNA damage induced by 5-fluorouridine; Potency, µM (doses to about 46.1 µM), most hits filed as inhibitors; 2.3% of 330,000 active; further: nearly all actives have a fitted effect of over 55% in size
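Quantitative HTS, concentration-response format. 2,000 cells/well co-treated with 5-fluorouridine and compound, 16 hr in 5% CO2 at 37 °C; ONE-Glo luminescence read after 30 min.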
SMN2 splice enh: SMN2 splice variant enhancement; HEK293 SMN2-luciferase splicing reporter, luminescence, 30-36 h; Potency, µM (titrated, usually from 46.1 µM), actives largely listed as activators; 2.8% of 210,000 active; AID 1458; further: nearly all actives have a fitted effect of over 55% in size
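qHTS luciferase splicing reporter: luminescence rises when SMN2 exon 7 is included in transfected HEK293 cells. Compound exposure lasted 30-36 h at 37C, with 4.5 mM final sodium butyrate as control, followed by a ONE-Glo read.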
ELG1 genotoxic: induces genotoxicity in HEK293T cells with luciferase-tagged ELG1; HEK293T ELG1-luciferase reporter, luminescence, 16 h; 1.3% of 330,000 active; Potency, µM (doses to about 46 µM), hits mostly activators; further: nearly all actives have a fitted effect of over 60% in size
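Cells (2,000/well) expressing the ELG1-luciferase fusion are dosed by pin tool and kept 16 hr at 37 °C, 5% CO2. Signal comes from ONE-Glo luciferase reagent after 30 min at room temperature.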
Numbers stand for hits; i = inactive; ? = inconclusive; nt = no result shown; [ ] = another dose, or the depositor's remark. This is a sample that favours compounds with a hit; in the whole collection about 9.4% have one here. The call rests on the fitted dose curve; in most records, active means well fitted curve in the direction sought with a large enough effect; inconclusive means small, poorly fitted or top-dose-only effect, or another doubt; inactive means no such curve, though single readings can be large; an effect the other way counts as inactive or inconclusive.

SMILES	Rab9 prom act	FLuc modulator	NPC1 promoter act	ELG1 DNA repair	SMN2 splice enh	ELG1 genotoxic
CCOc1ccc(NC(=O)CN(C)C(=O)c2ccccc2CCc2ccccc2)cc1OCC	i	i	i	7.3µM	nt	i
Cc1cccc(-c2cc3nc4c(c(N5CCCC(O)C5)n3n2)CCC4)c1 (configuration not stated)	i	i	i	16µM	i	i
COc1ccccc1CN(C)C(=O)c1cc(-c2cc(OC)c(OC)c(OC)c2)nc2ccccc12	i	i	i	5.8µM	nt	i
O/N=C1\CC/C(=N\O)c2nn(-c3ccccc3Cl)nc21	i	i	i	i	i	i
Cc1ccc2nc(-c3ccc(NC(=O)CSCC(=O)O)cc3)sc2c1	2.8µM	1.7µM	4µM	?	nt	?
CCCOc1ccc(/C=C/C(=O)N2CCOCC2)cc1	?	15.1µM	2.51µM	?	nt	?
CCOC(=O)N1CCN(C(=O)c2ccc(Cn3c(=S)[nH]c4cc5c(cc4c3=O)OCO5)cc2)CC1	i	i	i	23.1µM	i	i
Cc1ccc(-c2cc(C(=O)N3CC(C)CC(C)C3)c3ccccc3n2)o1 (configuration not stated)	i	12µM	i	i	nt	i
COc1ccc(C(=O)OCc2cc(=O)n3nc(C4CC4)sc3n2)cc1OC	nt	i	nt	nt	nt	nt
O=C(Nc1ccc(Oc2ccsc2C(=O)O)cc1)c1ccccc1F	i	17µM	i	i	nt	i
Cc1oc(-c2ccc(C(=O)Nc3ccc(F)cc3F)cc2)nc1COc1ccccc1	nt	i	nt	nt	nt	nt
CN(Cc1ccc(OC(F)F)cc1)C(=O)C1CCN(S(=O)(=O)c2ccc3c(c2)OCCO3)CC1	i	i	i	7.3µM	nt	i
COc1cc(OC)cc(C(=O)Nc2nnc(SCC(=O)NCc3ccco3)s2)c1	?	?	i	i	nt	?
CSc1nc2sc3c(c2c(=O)n1-c1ccc(F)c(Cl)c1)CCN(C(C)=O)C3	nt	i	nt	nt	i	nt
Cc1ccc(C(=O)/C=C\Nc2ccc(C)c(C)c2)cc1	1.58µM	2.13µM	2µM	?	11.2µM	?
O=C(O)c1nc(-c2ccccc2)[nH]c1C(=O)O	nt	nt	nt	nt	i[9.22 µM]	nt
CCOc1ccc(OCC)c(NC(=O)c2cc(S(=O)(=O)N3CCc4ccccc43)cn2C)c1	nt	i	nt	nt	nt	nt
Cc1ccc(OCC(=O)N2CCCCCC2)c(C)c1	i	i	i	?	7.08µM	?
Cc1nc(SCC(=O)OC(C)(C)C)c2c3c(sc2n1)CCCC3	nt	i	nt	nt	i	nt
Cc1ccc2c(c1)c1c(c(=O)n(-c3cccc(Cl)c3)c(=O)n1CC(=O)Nc1c(C)cccc1C)n2C	nt	i	nt	nt	i	nt
Cc1cc(C(=O)CSc2nnc(Nc3ccccc3F)s2)c(C)n1CC1CCCO1 (configuration not stated)	i	15µM	i	?	i	i
O=C(CSc1nc2c(c(=O)[nH]1)CN(Cc1ccc3c(c1)OCO3)CC2)Nc1cccc(Cl)c1	nt	i	nt	nt	nt	nt
CCOc1ccc(-c2nonc2NC(=O)c2oc3c(C)c(C)ccc3c2C)cc1OCC	nt	i	nt	nt	i	nt
Cn1c(C(=O)NCc2cccc(F)c2)cc2cc(S(=O)(=O)N3CCCCC3)ccc21	nt	i	nt	nt	nt	nt
CCOCCCNc1ncnc2c1cnn2-c1ccc(C)c(C)c1	nt	10.7µM	nt	nt	nt	nt
SMILES	Rab9 prom act	FLuc modulator	NPC1 promoter act	ELG1 DNA repair	SMN2 splice enh	ELG1 genotoxic
COc1cc(NC(=O)c2c(C)nn(-c3ccc(F)cc3)c2-n2cccc2)cc(OC)c1	nt	i	nt	nt	nt	nt
Cc1ccc(NC(=O)CSc2ccc(-c3ccccn3)nn2)c(C)c1	i	i	i	21µM	nt	i
C=CCn1c(C)cc(C2=NNC(=NCc3ccccc3)SC2)c1C	2.2µM	19µM	?	?	13µM	?
CC(C)Oc1ccc(/C(O)=C2/C(=O)C(=O)N(CCN(C)C)C2c2ccco2)cc1 (configuration not stated)	?	21.3µM	i	?	i	?
CCOc1ccccc1OCC(=O)Nc1cccc(S(=O)(=O)N2CCCCCC2)c1	i	i	i	?	nt	i
CC(=O)c1sc(NC(=O)C2COc3ccccc3O2)nc1C (configuration not stated)	0.35µM	1.9µM	0.45µM	?	3.2µM	?

Screening results as filed in PubChem.
